Data taken from PubChem BioAssay (NCI).
Compounds without any hit were thinned out: in the full panel of roughly 83,000, 20% have a hit.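 Activity criterion: percent growth below 10, measured after cells in 96-well plates were exposed to a single compound concentration for 48 hours.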 A number with no mark means an inactive call. Active and inactive are the calls of the source.

How the values were obtained:
Experiment in all cases: NCI-60 one-dose screen, 48 h (100 = growth as untreated, 0 = no growth, -100 = all killed)
Details in all cases: 10 µM unless noted
[1] = system: SK-MEL-2 melanoma
[2] = system: EKVX NSCLC
[3] = system: SN12C renal
[4] = system: UO-31 renal
[5] = system: TK-10 renal
[6] = system: ACHN renal
[7] = system: A498 renal
[8] = system: CCRF-CEM leukemia
[9] = system: MOLT-4 leukemia
[10] = system: SR leukemia
[11] = system: RPMI-8226 leukemia
[12] = system: OVCAR-8 ovarian
[13] = system: OVCAR-5 ovarian
[14] = system: OVCAR-4 ovarian
[15] = system: SK-OV-3 ovarian
[16] = system: IGROV1 ovarian
[17] = system: OVCAR-3 ovarian
[18] = system: HS 578T breast
[19] = system: NCI/ADR-RES ovarian
[20] = system: T-47D breast

SMILES | growth [1] | growth [2] | growth [3] | growth [4] | growth [5] | growth [6] | growth [7] | growth [8] | growth [9] | growth [10] | growth [11] | growth [12] | growth [13] | growth [14] | growth [15] [%] | growth [16] | growth [17] | growth [18] | growth [19] | growth [20]
CCCn1c2cc(OCc3cn(-c4ccc(Br)cc4)nn3)ccc2c2ccnc(C)c21 | 70.6% | 82.7% | 17.5% | 23.4% | 85.9% | 17.4% | 77.8% | 13.1% | 45.6% | -15.2% (active) | 33% | 50.8% | 68.3% | -44% (active) | 85.7 | 49.1% | 60.5% | 66.9% | 63.1% | 66.6%
C=C1C(=O)O[C@H]2[C@H]1CC/C(COC(=O)N1CCC[C@H]1C(=O)Nc1ccc(OC)c(C(N)=O)c1O)=C\CC[C@@]1(C)O[C@@H]21 | 66.5% | 77% | 12.9% | 41.2% | -4.11% (active) | 30.6% | 87.9% | -12.6% (active) | 8.14% (active) | 13.9% | 1.38% (active) | 44.4% | 68.5% | 52% | 88.8 | 14.7% | 4.49% (active) | 71.8% | 106% | 29.8%
Cc1ccc(C2CC(c3ccc(Nc4nc(NCCO)nc(NCCO)n4)cc3)=NN2c2ccc(Cl)cc2)cc1 (stereo not given) | 70.6% | 65.7% | 82.4% | 62.3% | 82.6% | 52.2% | 86.1% | 31.8% | 32.3% | 26.2% | 47.5% | 66% | 99% | 63.9% | 98.6 | 82.6% | 45.7% | 72.8% | 80.4% | 53.1%
O=C(/C(=C/c1ccc([N+](=O)[O-])cc1)SCc1ccccc1)c1ccc(Cl)cc1 | 84.5% | 72.6% | -25.4% (active) | 59.5% | 103% | 76.5% | 76.5% | 9.82% (active) | 13.5% | -1.55% (active) | -15.8% (active) | 76.2% | 95.4% | 74.5% | 87.6 | 57% | 70.6% | 75.7% | 62% | 47.8%
C=C1C(=O)O[C@H]2[C@H]1CC/C(COC(=O)CCCCC(=O)OC/C1=C/CC[C@@]3(C)O[C@H]3[C@H]3OC(=O)C(=C)[C@@H]3CC1)=C\CC[C@@]1(C)O[C@@H]21 | 71.9% | 59.1% | 27.8% | 45.8% | 25.2% | 12.6% | 124% | 0.447% (active) | 10.3% | 2.3% (active) | 5.66% (active) | 49.7% | 115% | 82.3% | 85.6 | 39.4% | 18.6% | 82.7% | 87.5% | 38.6%
C=C1C(=O)O[C@H]2[C@H]1CC/C(COC(=O)/C=C/c1cccnc1)=C\CC[C@@]1(C)O[C@@H]21 | 75.2% | 43.4% | 16.8% | 24.9% | 25.1% | -11.4% (active) | 92.4% | -7.32% (active) | 8.45% (active) | 6.38% (active) | 2.83% (active) | 40.6% | 59.1% | 32.4% | 80.2 | 36.7% | -6.31% (active) | 62.8% | 54.5% | 23%
COc1cc(C2=NN(c3ccccc3)C(c3cccc(Nc4ccnc5cc(C(F)(F)F)ccc45)c3)C2)cc(OC)c1OC (stereo not given) | 86.6% | 85.2% | 97.1% | 61.4% | 78.2% | 95.2% | 89.9% | 84.1% | 65.3% | 56.9% | 65.1% | 91.7% | 104% | 91% | 94.7 | 77.9% | 88.1% | 99% | 80.9% | 76.5%
Nn1c(SCC(=O)Nc2ccc(Cl)cc2)nnc1-c1cc(F)c(Cl)cc1Cl | 83.4% | 90.9% | 97.8% | 69.9% | 97.6% | 87.2% | 65.2% | 92.8% | 80.4% | 56.5% | 76.8% | 89.9% | 66.5% | 85.9% | 89.9 | 89.9% | 84.2% | 99.7% | 93.5% | 67.3%
C=C1C(=O)O[C@H]2[C@H]1CC/C(COC(=O)c1cccnc1N)=C\CC[C@@]1(C)O[C@@H]21 | 39.1% | 34.1% | 10.4% | 13.3% | -6.51% (active) | -3.75% (active) | 33.8% | -3.91% (active) | 8.57% (active) | 2.93% (active) | -19.2% (active) | 14.9% | 36.1% | 54.7% | 71.3 | 13.8% | -4.59% (active) | 28.9% | 31.9% | 50.7%
COc1ccc(NC(=O)c2sc3nc(C)c(C(C)=O)cc3c2N)cc1 | 98.5% | 97.2% | 101% | 105% | 75.2% | 95.3% | 71.1% | 92.2% | 84.9% | 84.3% | 85.6% | 91.9% | 91.3% | 95.7% | 99.3 | 115% | 109% | 105% | 98.9% | 82.7%
Cc1ccn2c3c(c(C(=O)O)c2c1)C(=O)c1ccccc1C3=O | 68.9% | 83% | 78.8% | 63.7% | 142% | 86.2% | 89.2% | 89.5% | 84.8% | 80% | 90.6% | 80.1% | 121% | 69.9% | 98.3 | 81.3% | 45.6% | 43.7% | 85.2% | 90.7%
N#Cc1ccc(N2Cc3cc(Cl)ccc3OC3=C2C(=O)N(Cc2ccccc2)C3=O)cc1 | -38.7% (active) | 43.8% | -39.5% (active) | -90.5% (active) | -66.3% (active) | -85.6% (active) | 129% | -9.47% (active) | -24.7% (active) | -25.7% (active) | -23.3% (active) | 4.56% (active) | -5.13% (active) | -7.68% (active) | 94.2 | 13% | -82.1% (active) | 38.1% | 6.99% (active) | -60.1% (active)
CCOc1ccc(C2N(c3cc(OC)c(OC)c(OC)c3)C(=O)C2(F)F)cc1 (stereo not given) | 91.8% | 75.3% | 51% | 51.9% | 103% | 55.3% | 92.3% | 10.2% | 18.1% | 16.2% | 14.6% | 43.2% | 66.5% | 49.6% | 71.9 | 37.8% | 7.25% (active) | 37.4% | 28.9% | 70%
CN1CC=C(c2cc(NC(=O)Nc3ccc(Oc4ccnc(NC(=O)C5CC5)c4)c(F)c3)cc(C(F)(F)F)c2)CC1 | -42.8% (active) | -19.9% (active) | 2.74% (active) | -1.84% (active) | -2.39% (active) | -1.41% (active) | -27.9% (active) | 1.49% (active) | -4.01% (active) | -18.3% (active) | -28% (active) | -2.13% (active) | 7.5% (active) | 3.24% (active) | 17.1 | 2.9% (active) | 8.26% (active) | -17.3% (active) | 44.7% | -0.194% (active)
COC(=O)[C@]1(C)CCC[C@]2(C)[C@H]3C[C@H]4C(C(C)C)=C[C@]3(CC[C@H]21)[C@@H]1C(=O)N(CCC#N)C(=O)[C@@H]14 | 88.6% | 79.5% | 90.2% | 76.1% | 104% | 96.3% | 105% | 61.8% | 38.2% | 80.4% | 62% | 85.5% | 116% | 71.7% | 98.8 | 86.2% | 88.9% | 89.4% | 84.4% | 69.9%
